A short description of the test: qHTS drug screen for cell cycle checkpoint inhibitors in PARPi-resistant BRCA-mutant ovarian cancer cell lines. (AID 1963452). Particulars: PEO1/OlaR viability, CellTiter-Glo luminescence, 96 h; for Z-AUC: stronger effect = lower value. In a few lines: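 PEO1, PEO4 and PEO1/OlaR ovarian cancer cells, 600 per well, exposed 96 h at 37C to a dilution series. Viability read by CellTiter-Glo luminescence, normalized to DMSO and empty wells; activity summarized as Z-AUC.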
In general terms: qHTS replaces the single test concentration by a dilution series.

Setting [1] is: measured here: PEO1 parental Z-AUC.

Where “and” joins values, the source holds several entries; their conditions need not be identical. Identical values can stand only once. Calls of active or inactive are those of the source. The call rests on the fitted dose curve.
Potency means the concentration at half of the fitted maximal effect.

Consider `Cc1ccc(NC(=O)c2ccc3c(c2)OCCO3)cc1NC(=O)c1ccc2nc(OCCN3CCCC3)ccc2c1`, for which the Z-AUC was -1.99 (inactive). Moreover, the Z-AUC under setting [1] is -1.87. Moreover, the Z-AUC (measured here: PEO4 Z-AUC) was -2.21.
For the molecule `CC(/C=C1\SC(=S)N(CC(=O)O)C1=O)=C\c1ccccc1`, the Z-AUC is 1.25 (inactive). Under setting [1], the Z-AUC was 1.33. The Z-AUC (measured here: PEO4 Z-AUC) was determined as 1.77.
For `Clc1cccc(-c2ccc(-c3nnc(CCCc4ccc5cccnc5n4)o3)cc2)c1`, the Z-AUC was 1.61 (inactive). Moreover, under setting [1], the Z-AUC worked out at 1.52. Also, the Z-AUC (measured here: PEO4 Z-AUC) amounted to 1.67.
As to `O=C(/C=C/c1cccnc1)NCCCCC1CCN(C(=O)c2ccccc2)CC1`, the Potency is 43.6 nM (active). In addition, the Z-AUC under setting [1] is -2.84. In addition, under “measured here: PEO4 Z-AUC”, the Z-AUC was -2.61.
With `Cc1ccc(NC(=O)NCc2ccc3c(c2)CN(C2CCC(=O)NC2=O)C3=O)cc1Cl` (stereo not given), the Z-AUC is -3.37 (inactive). Under setting [1], the Z-AUC was -3.53. The Z-AUC (measured here: PEO4 Z-AUC) was -3.45.
Turning to `Cc1cc(C)c(CNC(=O)c2cc(-c3ccc(N4CCN(C)CC4)nc3)cc3c2c(C)cn3C(C)C)c(=O)[nH]1`, the Z-AUC was -1.15 (inactive) and -0.405 (inactive). Moreover, under setting [1], the Z-AUC is -1.04 and 0.4. Also, where the note is “measured here: PEO4 Z-AUC”, the Z-AUC is -1.52 and 0.0539.
On to `COc1cccc2c1C(=O)c1c(O)c3c(c(O)c1C2=O)C[C@@](O)(/C(CO)=N/NC(=O)CCCCCN1C(=O)C=CC1=O)C[C@@H]3O[C@H]1C[C@H](N)[C@H](O)[C@H](C)O1`, for which the Potency is 1100 nM (active). In addition, the Z-AUC under setting [1] is -1.6. Moreover, the Z-AUC (measured here: PEO4 Z-AUC) was -1.55.
As to `C=CCNC1=C2CC(C)CC(OC)C(O)C(C)/C=C(\C)C(OC(N)=O)C(OC)/C=C/C=C(\C)C(=O)NC(=CC1=O)C2=O` (stereo not given), the Z-AUC is -0.25 (inactive). Under setting [1], the Z-AUC is -0.657. Where the note is “measured here: PEO4 Z-AUC”, the Z-AUC was -0.0403.
Taken in the same sequence, the figures for `CN(Cc1ccccc1)C(=O)c1ccc(S(=O)(=O)Nc2ccccc2)cc1` were -0.829 (inactive), -0.00385 and 0.744.
The corresponding values for `Cn1cc(/C=C2\C(=O)Nc3cccnc32)c2ccccc21` are 1.01 (inactive), 0.388 and -0.377.
In the case of `Cc1c(CN2CCN(C(=O)[C@H](C)O)CC2)sc2c(N3CCOCC3)nc(-c3cnc(N)nc3)nc12`, the Z-AUC was 0.0318 (inactive). The Z-AUC under setting [1] is 0.386. Under “measured here: PEO4 Z-AUC”, the Z-AUC was found to be 0.839.
As for `CNc1nc(-c2ccc3c(N)n[nH]c3c2)cc(N2C[C@@H](C(=O)NC3CCCCC3)CC[C@H]2C)n1`, the Z-AUC is -1.31 (inactive). Besides, the Z-AUC under setting [1] was determined as 0.449. Further, the Z-AUC (measured here: PEO4 Z-AUC) is -0.0883.
With `NS(=O)(=O)c1ccc(Cc2c(-c3cccc(-c4ccccc4)c3)nn(-c3nc(C(=O)O)cs3)c2CC2CC2)cc1`, the Z-AUC was -1.08 (inactive). Moreover, the Z-AUC under setting [1] is -0.77. Besides, the Z-AUC (measured here: PEO4 Z-AUC) was -1.44.
Take `Cc1ccc(-n2c(C)cc(-c3nnc4n3CCCCC4)c2C)cc1`: the Z-AUC was 1.28 (inactive). Also, the Z-AUC under setting [1] was found to be 1.19. The Z-AUC (measured here: PEO4 Z-AUC) is 1.13.
Taken in the same sequence, the figures for `COc1ccc(-n2cnc3cc(C(=O)N4CCCCC4)ccc32)cc1` were 0.871 (inactive), 0.696 and 0.92.
In the case of `COC1=C2C[C@H](C)C[C@H](OC)[C@H](O)[C@@H](C)/C=C(/C)[C@H](OC(N)=O)[C@@H](OC)/C=C\C=C(\C)C(=O)NC(=CC1=O)C2=O`, the Z-AUC was 0.322 (inactive). Under setting [1], the Z-AUC worked out at 0.489. In addition, for the setting “measured here: PEO4 Z-AUC”, the Z-AUC is 0.496.
For the molecule `CC1(C)OC2=C(C(=O)c3ccccc3C2=O)[C@H](NCc2ccccc2)[C@@H]1O`, the Z-AUC was 0.63 (inactive). For the same molecule, under setting [1], the Z-AUC worked out at 1.22. Besides, where the note is “measured here: PEO4 Z-AUC”, the Z-AUC amounted to 1.45.
The corresponding values for `Cc1c[nH]c2nc(Nc3ccc(N4CCN(C)CC4)c(F)c3)nc(-c3cccc(CC#N)c3)c12` are -0.269 (inactive), -0.34 and -0.115.
In the case of `C[C@H]1CC2[C@@H]3CCC4=CC(=O)C=C[C@]4(C)[C@@]3(F)[C@@H](O)C[C@]2(C)[C@@]1(O)C(=O)CO` (stereo not given in full), the Z-AUC is -1.28 (inactive). For the same molecule, the Z-AUC under setting [1] is -0.45. The Z-AUC (measured here: PEO4 Z-AUC) was -0.996.
Taken in the same sequence, the figures for `C[C@H](CCC(=O)O)[C@H]1CC[C@H]2[C@@H]3[C@@H](O)C[C@@H]4C[C@H](O)CC[C@]4(C)[C@H]3CC[C@]12C` were 0.396 (inactive), 1.43 and 1.41.

(Values after PubChem BioAssay (NCATS).)
